A selection: hits, their analogues and other compounds. The true share with any hit is near 2.3%.
M1 PAM parental: nonselective calcium activators in parental CHO-K1 cells, primary screen, counter-screen for M1 PAM project, cell-based, Fluo-8 calcium fluorescence, full deck, 1536-well. ATP EC20; 0% at ATP EC20, 100% at ATP max. activation, % at 3 µM. 360,000 tested, 0.02% active. AID 602247, 2012;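 active = activation above the run cutoff, the mean activation of all test compounds plus 3 SD, cut at about 40% in these data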;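 also: peak over basal fluorescence ratio in a 140 s read after ATP addition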
CHRM1 antagonist: human M1 muscarinic receptor antagonists, primary screen, CHO-K1 cells, Fluo-8 calcium fluorescence, 1536-well | Muscarinic acetylcholine receptor M1 (Homo sapiens), P11229 | CHO-K1 hM1, ACh EC80 antagonist | inhibition, % at 3 µM | 360,000 tested, 1.3% active;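 active = percent inhibition above its own plate's cutoff, namely the mean of that plate's compound wells plus 3 SD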;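 also: peak over basal fluorescence ratio during 140 s after agonist addition; 0% = ACh EC80 plus DMSO and 100% = DMSO alone without agonist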
Target sequence (P11229 whole entry, looked up): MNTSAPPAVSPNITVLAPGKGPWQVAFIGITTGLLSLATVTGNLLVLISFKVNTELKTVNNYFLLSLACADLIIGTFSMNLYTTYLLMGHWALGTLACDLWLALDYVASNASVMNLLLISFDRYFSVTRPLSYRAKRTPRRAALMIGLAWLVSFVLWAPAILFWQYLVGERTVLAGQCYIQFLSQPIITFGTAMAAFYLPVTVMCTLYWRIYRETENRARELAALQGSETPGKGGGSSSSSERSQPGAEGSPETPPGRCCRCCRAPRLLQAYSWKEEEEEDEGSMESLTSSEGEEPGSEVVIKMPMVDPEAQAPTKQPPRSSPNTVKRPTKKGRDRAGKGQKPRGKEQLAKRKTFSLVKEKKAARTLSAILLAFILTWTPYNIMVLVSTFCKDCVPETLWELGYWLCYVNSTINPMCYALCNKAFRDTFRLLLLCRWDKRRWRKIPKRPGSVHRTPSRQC
M1 ag parental: counter-screen for M1 agonists: effect in parental CHO-K1 cells; Fluo-8 calcium fluorescence; scaled to maximal ATP response, vehicle zero; activation, % at 3 µM; 360,000 tested, 0.48% active; in the data active = activation above about 15%;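 also: untransfected CHO-K1 host cells lacking M1 receptor as counterscreen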
CHRM1 PAM: human M1 muscarinic receptor positive allosteric modulators, primary screen, CHO-K1 cells, Fluo-8 calcium fluorescence, 1536-well. activation, % at 3 µM. Muscarinic acetylcholine receptor M1 (Homo sapiens), P11229. AID 588819, 2011. 360,000 tested, 0.088% active. CHO-K1 hM1, ACh EC20; 0% = ACh EC20, 100% = maximal ACh; in the data active = activation above about 19%, passing the limit was not always enough
CHO-K1 Ca antag: nonselective inhibitor or artifact in parental CHO-K1 cells | ATP-induced calcium, Fluo-8 fluorescence | inhibition, % at 3 µM | 360,000 tested, 0.6% active | AID 602250;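 active = inhibition above a per-plate cutoff, the plate's mean sample inhibition plus 3 SD, cut at about 24% in these data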;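 also: 0% = DMSO plus EC80 ATP and 100% = DMSO alone without ATP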
M1 ag: human M1 muscarinic receptor agonists, primary screen, Fluo-8 calcium fluorescence, CHO-K1 cells, HTS. activation, % at 3 µM. CHO-K1 hM1, agonist mode; 0% DMSO, 100% acetylcholine EC100. Muscarinic acetylcholine receptor M1 (Homo sapiens), P11229. 360,000 tested, 0.33% active;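 active = activation above the run's mean compound activation plus 3 SD, cut at about 16% in these data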;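 also: peak over basal fluorescence ratio within a 140 s kinetic read after compound addition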
Numbers without * were called inactive.

SMILES	M1 PAM parental	CHRM1 antagonist	M1 ag parental	CHRM1 PAM	CHO-K1 Ca antag	M1 ag
C[C@H](CO)N1C[C@H](C)[C@@H](CN(C)S(=O)(=O)c2cn(C)cn2)Oc2c(NS(=O)(=O)c3ccc(F)cc3)cccc2C1=O	14	-15	1	6	-8	-2
Cc1ccc(C(=O)Nc2cc([N+](=O)[O-])ccc2C)cc1	-2	3	0	-2	-5	-9
FC(F)Oc1ccc(NC(=S)NC2CCSc3ccccc32)cc1 (centres undefined)	-4	87*	15	-24	20	0
C[C@]12CCC(=O)C=C1CC[C@@H]1[C@@H]2[C@@H](O)C[C@@]2(C)[C@H]1CC[C@]2(O)C(=O)COC(=O)CCC(=O)O	4	-29	1	6	2	-4
C[C@@H]1CN([C@@H](C)CO)C(=O)CCCn2nncc2CO[C@@H]1CN(C)C(=O)OCc1ccccc1	12	-12	1	5	-9	-3
CCOC(=O)C1=C(Cc2ccc(OC)cc2)C(=O)c2ccccc2C1=O	-2	36*	15*	-9	25*	8
Cc1nc(C(=O)NCc2ccccc2)sc1C1(C)CC(c2ccccc2)=NO1 (centres undefined)	16	-11	7	5	-12	17*
Cc1ccc(NC(=O)C2CCN(S(=O)(=O)c3ccc4ccccc4c3)CC2)nc1	12	-2	2	-3	-8	-5
c1ccc(-c2csc(-n3cnnn3)n2)cc1	-7	16	0	-11	30*	-6
OC(C1=CC(=Cc2ccncc2)c2ccccc21)c1ccncc1 (centres undefined)	-6	10	3	-9	-5	2
CCOC(=O)C1=CCN(S(=O)(=O)c2ccccc2Br)C1c1ccc(Cl)c(Cl)c1 (centres undefined)	2	13	1	-6	29*	-4
CC(=O)N1CCN(S(=O)(=O)c2cccc(C(=O)N3CCN(S(=O)(=O)c4c(C)c(C)cc(C)c4C)CC3)c2)CC1	-4	-5	0	-6	2	-7
COCC(=O)N1C[C@H]2CON(C)[C@H]2C[C@H]1c1cccc(-c2ccccc2)c1	8	-6	0	2	1	-3
Cc1ccc(S(=O)(=O)CCSc2cccc(C(=O)Nc3ccccc3C(=O)O)c2)cc1	2	6	0	37*	0	-2
O=C(Nc1ccc2c(c1)OCO2)c1ccccc1	6	-1	0	0	-14	-5
CCC(C)c1ccccc1OCCCCN1CCCC1 (centres undefined)	22	48*	2	-22	-9	-9
O=C1OCCN1C(=O)[C@H]1[C@H](c2ccc(Cl)cc2)C(c2ccccc2)=NN1c1ccccc1	-7	26*	0	-13	-1	-3
N#CCCN(NC1=NS(=O)(=O)c2ccccc21)C(=O)c1ccccc1Br	11	-15	0	8	-4	-3
Cc1nnsc1C(=O)NC1CCCc2c1cnn2-c1ccc(F)cc1F (centres undefined)	-14	31*	10	-11	15	1
COc1cc(C(=O)NNC(=O)/C=C/c2ccccc2)cc(OC)c1OC	-20	-13	0	7	14	-2
CCC(=O)c1ccc(OCC(=O)Nc2cccc(S(=O)(=O)N(C)c3ccccc3)c2)cc1	-12	56*	17*	-26	8	3
Cc1cc(=O)[nH]c(=S)n1-c1ccccc1	23	-5	0	0	-31	-2
Cc1ccc(-c2c(C(=O)N/N=C/c3ccc(C)o3)nnn2-c2nonc2N)cc1	17	-1	0	1	-1	-3
Cc1ccc2c(c1)[C@H]1[C@H](CO2)[C@H](c2ccccc2)[C@]2(C)C(=O)Nc3ccc(Cl)cc3C(=O)N12	9	35*	1	-22	-16	-6

Compound activity from PubChem.
